Among the test systems are SK-MEL-2 melanoma; EKVX NSCLC; SN12C renal; UO-31 renal; TK-10 renal; ACHN renal; CAKI-1 renal; A498 renal; CCRF-CEM leukemia; MOLT-4 leukemia; RPMI-8226 leukemia; OVCAR-8 ovarian; OVCAR-5 ovarian; OVCAR-4 ovarian; SK-OV-3 ovarian; OVCAR-3 ovarian; HS 578T breast; NCI/ADR-RES ovarian; IGROV1 ovarian.
What all share (experiment): NCI-60 one-dose screen, 48 h (100 = growth as untreated, 0 = no growth, -100 = all killed)
Common to all, as to settings: 10 µM unless noted

Compounds without any hit were thinned out: in the full panel of roughly 83,000, 20% have a hit.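 The test compound was applied at a single concentration to cells in 96-well plates for 48 hours, and percent growth was recorded.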 Unmarked numbers belong to inactive results. Calls of active or inactive are those of the source. The calls were made as follows: active = growth percent below 10; inactive = the rest.

`CCOC(=O)C/C(C)=N\NC(=O)c1ccncc1`: the growth in the test on SK-MEL-2 melanoma is 120%; in the test with EKVX NSCLC it was 89.6%; in the test with SN12C renal it was 99.9%; in the test with UO-31 renal, 101%; in the test with TK-10 renal it was 95.8%; with ACHN renal it was 103%. The growth was 52.4% in the test with CAKI-1 renal; 96.8% in the test on A498 renal; 99.7% in the test on CCRF-CEM leukemia; 93.9% in the test with MOLT-4 leukemia; 90% with RPMI-8226 leukemia; 99.2% in the test on OVCAR-8 ovarian. Moreover, the growth is 98.3% in the test with OVCAR-5 ovarian; 98.2% in the test with OVCAR-4 ovarian; 101% in the test on SK-OV-3 ovarian; 105% with OVCAR-3 ovarian; 115% in the test with HS 578T breast; 98% with NCI/ADR-RES ovarian.

On to `O=C(/C=C/c1c(Cl)nc2sccn12)c1nccs1`, for which the growth in the test on SK-MEL-2 melanoma was 80.3%; in the test with EKVX NSCLC it was 97.5%; in the test with SN12C renal, 89%; in the test on UO-31 renal, 81.8%; with TK-10 renal, 118%; with ACHN renal, 89.1%. In addition, the growth was 78.8% in the test on CAKI-1 renal; 72.2% in the test on A498 renal; 93.4% in the test on CCRF-CEM leukemia; 89.3% in the test with MOLT-4 leukemia; 83.7% in the test with RPMI-8226 leukemia; 93.9% in the test with OVCAR-8 ovarian. For the same compound, the growth in the test on OVCAR-5 ovarian was 73.2%; with OVCAR-4 ovarian, 109%; with SK-OV-3 ovarian it was 89.8%; with IGROV1 ovarian, 101%; in the test on HS 578T breast, 65.5%; in the test on NCI/ADR-RES ovarian, 99.3%.

For the compound `COc1ccc(-c2nc3sccn3c2-c2cc(-c3cc(OC)c(OC)c(OC)c3)on2)cc1`, the growth was 142% with SK-MEL-2 melanoma; 98.9% in the test on EKVX NSCLC; 105% in the test on SN12C renal; -60.9% (active) in the test with UO-31 renal; 162% in the test with TK-10 renal; 98.7% in the test with ACHN renal. The growth in the test on CAKI-1 renal is 127%; in the test on A498 renal it was 74.4%; in the test with CCRF-CEM leukemia it was 34.6%; with MOLT-4 leukemia, 40.3%; with RPMI-8226 leukemia it was 41.5%; in the test on OVCAR-8 ovarian, 94.6%. The growth in the test on OVCAR-5 ovarian is 124%; in the test with OVCAR-4 ovarian it was 84.4%; in the test on SK-OV-3 ovarian it was 92.2%; in the test on OVCAR-3 ovarian, 76%; in the test on HS 578T breast it was 92.5%; in the test on NCI/ADR-RES ovarian, 87.5%.

Take `COc1ccc2c(c1)C(=O)/C(=C/c1ccc(OCC(=O)Nc3nccs3)cc1)O2`: the growth was 112% with SK-MEL-2 melanoma; 32.7% with EKVX NSCLC; 48.2% with SN12C renal; -80.8% (active) with UO-31 renal; 93.9% in the test on TK-10 renal; 49% with ACHN renal. In addition, the growth is -78.4% (active) in the test with CAKI-1 renal; 99.7% with A498 renal; -73.8% (active) with CCRF-CEM leukemia; -72.9% (active) in the test on MOLT-4 leukemia; -53.8% (active) with RPMI-8226 leukemia; 19.1% with OVCAR-8 ovarian. The growth with OVCAR-5 ovarian is -31.5% (active); with OVCAR-4 ovarian, 48.3%; in the test with SK-OV-3 ovarian, 37.9%; in the test on OVCAR-3 ovarian it was -24.4% (active); in the test on HS 578T breast, 56.2%.

On to `Cc1c(Cl)cc(-n2c(=O)c3ccccc3c3ccccc3c2=O)cc1Cl`, for which the growth in the test on SK-MEL-2 melanoma was 98.3%; in the test on EKVX NSCLC, 97%; in the test with SN12C renal it was 85.2%; with UO-31 renal it was 65.3%; in the test with TK-10 renal, 111%; in the test with ACHN renal it was 101%. The growth with CAKI-1 renal was 80.9%; with A498 renal it was 141%; in the test on CCRF-CEM leukemia, 97.9%; with MOLT-4 leukemia, 95.5%; in the test on RPMI-8226 leukemia it was 91.8%; with OVCAR-8 ovarian it was 105%. Besides, the growth was 101% in the test with OVCAR-5 ovarian; 104% in the test on OVCAR-4 ovarian; 98.4% in the test with SK-OV-3 ovarian; 86.7% with IGROV1 ovarian; 99.3% in the test with HS 578T breast.

`O=C(Nc1cccc2c(O)c(N=Nc3ccc(S(=O)(=O)Nc4nccs4)cc3)cc(N=Nc3ccc(S(=O)(=O)Nc4nccs4)cc3)c12)C(Cl)Cl`: the growth in the test on SK-MEL-2 melanoma is 52.6%; in the test on EKVX NSCLC, 90.5%; with SN12C renal, 111%; in the test with UO-31 renal, 68.3%; in the test with TK-10 renal it was 122%; in the test with ACHN renal, 57.4%. In addition, the growth was 76.8% in the test with CAKI-1 renal; 85% with A498 renal; 72.5% in the test on CCRF-CEM leukemia; 153% with MOLT-4 leukemia; -10.9% (active) in the test on RPMI-8226 leukemia; 59.1% in the test on OVCAR-8 ovarian. Further, the growth in the test with OVCAR-5 ovarian was 112%; with OVCAR-4 ovarian it was 90.3%; with SK-OV-3 ovarian, 107%; in the test with OVCAR-3 ovarian, 35.9%; in the test with HS 578T breast it was 56.4%; in the test with NCI/ADR-RES ovarian it was 101%.

For `CCOC(=O)c1csc(NC(=O)COc2cccc(/C=C3\Oc4cc(OC)ccc4C3=O)c2)n1`, the growth with SK-MEL-2 melanoma is 83.5%; in the test with EKVX NSCLC it was 98.6%; in the test with SN12C renal, 109%; in the test with UO-31 renal it was -38.8% (active); with TK-10 renal, 125%; in the test on ACHN renal, 95.5%. Besides, the growth with CAKI-1 renal was 92.3%; with A498 renal, 108%; with CCRF-CEM leukemia it was 62.3%; in the test with MOLT-4 leukemia it was 65.1%; in the test with RPMI-8226 leukemia it was 64.4%; in the test on OVCAR-8 ovarian, 74.2%. Further, the growth in the test with OVCAR-5 ovarian is 130%; in the test with OVCAR-4 ovarian it was 90%; with SK-OV-3 ovarian it was 101%; in the test with OVCAR-3 ovarian, 78.4%; in the test on HS 578T breast it was 91.3%; in the test with NCI/ADR-RES ovarian, 79.4%.

In the case of `COc1cccc2c1C(=O)c1c(O)c3c(c(O)c1C2=O)CC(O)(/C(C)=N/NC(=O)CCCCC(=O)N/N=C(\C)C1(O)Cc2c(O)c4c(c(O)c2C(OC2CC(N)C(O)C(C)O2)C1)C(=O)c1c(OC)cccc1C4=O)CC3OC1CC(N)C(O)C(C)O1` (stereo not given), the growth with SK-MEL-2 melanoma was -56.9% [5 µM] (active); in the test on EKVX NSCLC it was -16.2% [5 µM] (active); with SN12C renal, -2.85% [5 µM] (active); in the test on UO-31 renal, -16.9% [5 µM] (active); with TK-10 renal, -29.5% [5 µM] (active); in the test with ACHN renal, -33.6% [5 µM] (active). Moreover, the growth was -40% [5 µM] (active) with CAKI-1 renal; -84.5% [5 µM] (active) in the test with A498 renal; -26.4% [5 µM] (active) with CCRF-CEM leukemia; -46.8% [5 µM] (active) with MOLT-4 leukemia; -66% [5 µM] (active) with RPMI-8226 leukemia; 5% [5 µM] (active) in the test with OVCAR-8 ovarian. Besides, the growth is 7.09% [5 µM] (active) in the test with OVCAR-5 ovarian; -9.94% [5 µM] (active) with OVCAR-4 ovarian; -7% [5 µM] (active) in the test with SK-OV-3 ovarian; -37.2% [5 µM] (active) in the test with OVCAR-3 ovarian; -40.4% [5 µM] (active) in the test with HS 578T breast; 75.6% [5 µM] in the test with NCI/ADR-RES ovarian.

`CC(C)=C[C@@H]1c2c(c3ccccc3n(C)c2=O)O[C@H]2c3c(c4ccccc4n(C)c3=O)OC(C)(C)[C@@H]12`: the growth is 66.4% in the test on SK-MEL-2 melanoma; 90.9% in the test on EKVX NSCLC; 115% in the test on SN12C renal; 63.1% with UO-31 renal; 123% in the test with TK-10 renal; 70.4% with ACHN renal. Moreover, the growth in the test with CAKI-1 renal is 87.7%; with A498 renal, 102%; in the test on CCRF-CEM leukemia, 46.6%; with MOLT-4 leukemia, 39.5%; with RPMI-8226 leukemia, -36.8% (active); in the test with OVCAR-8 ovarian it was 90.4%. For the same compound, the growth was 98.7% with OVCAR-5 ovarian; 64.9% with OVCAR-4 ovarian; 118% with SK-OV-3 ovarian; 91.9% with OVCAR-3 ovarian; 93.2% in the test on HS 578T breast; 75.4% with NCI/ADR-RES ovarian.

(Values after PubChem BioAssay (NCI).)
